This excerpt belongs to a sample that is enriched for hits.
Vaccinia pol inh: vaccinia E9 polymerase processive synthesis inhibitors, primary screen, biochemical, absorbance; in vitro processive DNA synthesis, absorbance read-out; active compounds read low; normalized absorbance, % (concentration not given with the values); hit rate 0.94% among 46,000; AID 493162, 2011; in the data active = normalized absorbance mostly below about 85%, no sharp cut-off; inactive = mostly above about 86%
Starred values were filed as active, the others as inactive; ! = not active in a repeat.

SMILES	Vaccinia pol inh
COc1ccc(C2C(C#N)=C(N)N3CCc4cc(OC)c(OC)cc4C3=C2C#N)cc1 (stereo not drawn)	109
CCCCN1CCc2c1nc1ccc(Br)cc1c2N	87*
O=C(NCCCN1CCCCC1)c1ccc2nc(N3CCCCC3)sc2c1	97
O=C(COc1ccccc1C(=O)O)NC12CC3CC(CC(C3)C1)C2	102
CCN1CCc2c(OC(C)C)cccc2C1=O	98
COc1ccc2c(c1)C(C)CC(C)(C)N2C(=O)Nc1ccc(Cl)cc1 (stereo not drawn)	100
CCOC(=O)c1cnn(-c2ccccn2)c1N	101
c1ccc2c(c1)ccc1oc(-c3ccn[nH]3)cc12	78
CC(=O)Nc1ccc2c(c1)C1C=CCC1C(c1cccc(Cl)c1Cl)N2 (stereo not drawn)	100
O=CN1CCN(CC(O)Cn2c3ccccc3c3ccccc32)CC1 (stereo not drawn)	100
CCOC(=O)c1c(NC(=O)CCN2CCOCC2)sc(C)c1-c1ccccc1	82
O=C(NCc1ccccc1)c1cc2c(s1)-c1ccccc1SC2	103
Cc1noc(C(=O)N2CCCc3ccccc32)c1Cl	103
O=S(=O)(NCCNC/C=C/c1ccc(Br)cc1)c1cccc2cnccc12	89*
CCC(=O)Nc1c(-c2ccc(F)cc2)nc2ccccn12	101
CCn1c2ccccc2c2cc(C=Nc3ccc(Cl)cc3)ccc21	102
Clc1ccc2oc(-c3ccccc3)cc(=NCCCN3CCOCC3)c2c1	44*
Cc1cc(Nc2ccccc2)n(-c2ccccc2C(=O)O)n1	86*
C[n+]1ccc(/C=C/c2ccc3c(c2)OCO3)c2ccccc21	60*
CCN(CC)C(=O)Cc1ccc(Br)cc1	102
CCN(CC)c1ccc(NC(C)C(=O)Nc2ccc(C)cc2)cc1 (stereo not drawn)	100
O=C(O)c1oc2ccccc2c1CSc1ccccn1	90
O=C1c2ccccc2C(=O)N1Nc1ccc(N2CCOCC2)cc1	99
Cc1nn(Cc2ccc(C(=O)Nc3sc4c(c3C(=O)OC(C)C)CCCC4)o2)c(C)c1Cl	100
O=C(O)c1cc(C=Nc2ccc(S(=O)(=O)NC3NC=CS3)cc2)c2c(c1)COCO2 (stereo not drawn)	52*
SMILES	Vaccinia pol inh
CCOc1ccc(-n2c(=O)c3sccc3n(CC(=O)NC3CCCC3)c2=O)cc1	102
O=C(COc1ccc(Br)cc1)OCC(=O)c1ccccc1	98
CCOC(=O)c1oc2ccccc2c1NC(=O)c1ccccc1	92
NS(=O)(=O)c1ccc2nc(NC(=O)C3CCCCC3)sc2c1	99
O=C(/C=C/c1ccccn1)NC(Cc1c[nH]c2ccccc12)C(=O)O (stereo not drawn)	97
CCOC(=O)c1ccc(N=Cc2cccs2)cc1	113
Cc1cccc2nc(CSC(=S)NCC3CCCO3)cn12 (stereo not drawn)	110
O=C(NCCCN1CCCCC1)c1ccc2c(c1)sc1nc(-c3ccccc3)cn12	58*
CS(=O)(=O)N(Cc1ccccc1)Cc1ccccc1	101
CC(=O)OCC(=O)[C@@]12OC(C)(C)O[C@@H]1C[C@H]1C3C[C@H](F)C4=CC(=O)C=CC4(C)[C@@]3(F)[C@@H](O)C[C@@]12C (stereo partly drawn)	100
O=C1CCCC(O)=C1C=Nc1ccc(Cl)c(Cl)c1	102
Cc1cccc2nc(CSCc3ccco3)cn12	80
NC(=O)Nc1ccc(C(=O)O)cc1	100
Cc1cc(-c2nc(-c3ccnn3C(=O)Nc3cccc(Cl)c3)cs2)no1	102
Cc1ccc2c(c1)C1C=CCC1C(c1ccc(N=Cc3ccccc3)cc1)N2 (stereo not drawn)	97
COC(=O)c1ccc(-n2c(C)ccc2C)cc1	98
COc1ccc(CN=Cc2ccc(NC(C)=O)cc2)cc1	104
O=C(O)c1cccc(N2C(=O)c3ccc(C(=O)O)cc3C2=O)c1	100
O=C(NCC1CCCO1)Nc1ccc(Cl)cc1 (stereo not drawn)	80
COc1ccc(NC(=O)COc2cccc(OCC(C)C)c2)cc1	97
Cc1cccc2c1-c1sc(C(=O)NCCN3CCCCC3C)cc1CO2 (stereo not drawn)	91
Cc1cc(Nc2ccccc2)n2cnnc2n1	88
CC[C@H](C)[C@H](N)C(=O)N[C@@H](CC(N)=O)C(=O)N[C@@H](CC(C)C)C(=O)N[C@@H](CCCCN)C(=O)N[C@@H](C)C(=O)N[C@@H](CC(C)C)C(=O)N[C@@H](C)C(=O)N[C@@H](C)C(=O)N[C@@H](CC(C)C)C(=O)N[C@@H](C)C(=O)N[C@@H](CCCN)C(=O)N[C@@H](C)C(=O)N[C@@H](CC(C)C)C(=O)N[C@@H](CC(C)C)C(N)=O	45*
Cc1ccccc1NC(=S)N(CCC(C)C)C(C)c1ccncc1 (stereo not drawn)	112
CC[n+]1c(/C=C/Nc2ccccc2)sc2ccccc21	99
SMILES	Vaccinia pol inh
Cc1ccc2oc(=O)c3cc(C(=O)Nc4ccc5c(C)cc(=O)oc5c4)sc3c2c1	104
O=C(O)c1ccc2[nH]c3c(c2c1)CSCC3	89
O=C1CC(c2cccc(O)c2)Nc2ccc3ccccc3c21 (stereo not drawn)	62*
COCCN1C(=O)c2ccccc2C(C(=O)NCC2COc3ccccc3O2)C1c1ccc(F)cc1 (stereo not drawn)	100
CC[n+]1ccc(C)c2ccccc21	99
COc1cccc(C=Nc2cccc(C(=O)O)c2C)c1O	94
CCOC(=O)c1c(C)n(Cc2ccccc2)c2ccc(OC(C)=O)cc12	100
N=C1c2ccccc2CN1c1ccc(O)c(C(=O)O)c1	103
Clc1ccc(/C=N/c2ccccn2)cc1	98
CCCCCCCCCCCCCCCC[n+]1ccccc1	17*
CCn1c2ccccc2c2cc(C=Nc3ccc(C)cc3O)ccc21	91
COc1ccc2cc3cc(C(=O)NCCN4CCN(c5ccccc5F)CC4)sc3nc2c1	102
Oc1ccccc1C=Nc1ccccc1O	101
Cc1ccc(C(=O)Nc2nnc(-c3ccccc3)s2)cc1	100
Cc1csc2c(N3CCN(C(=O)NC(C)(C)C)CC3)ncnc12	60*
Cc1cccc(Nc2cc(C)nc3ccccc23)c1	77*
N#Cc1c(F)cccc1C(C#N)c1ccc(Cl)cc1Cl (stereo not drawn)	99
Cc1nn(-c2ccccc2)c2sc(C#N)c(N)c12	80*
CC1=CC(C)(C)Nc2ccc(OCC(=O)N3c4ccccc4Sc4ccccc43)cc21	100
Cc1csc2c(N3CC(C)OC(C)C3)ncnc12 (stereo not drawn)	100
CN1C(=O)c2ccccc2Sc2ccc(C(=O)O)cc21	97
CCOC(=O)CSc1nc2c([nH]c3ccccc32)c(=O)n1-c1ccc(C)cc1	100
O=C(c1c[nH]c2ccccc2c1=O)N(c1ccccc1)c1ccccc1	100
CCc1cc2c(=O)c(-c3ccccc3)coc2cc1O	98
CSc1nnc(NC(=O)c2ccc(C)c(C)c2)s1	99
SMILES	Vaccinia pol inh
O=C(CN1C(=O)CSc2cc(S(=O)(=O)N3CCCC3)ccc21)NC1CCCCCC1	94
CC[n+]1c(-c2ccccc2)c2cc(N)ccc2c2ccc(N)cc21	12*
CC(C)Nc1cc(-c2ccccc2)nc2nncn12	97
Cc1ccc(Cn2ncc3c(N4CCC(C)CC4)ncnc32)cc1	108
CC(C(=O)O)N1C(=O)/C(=C/c2ccccc2Cl)SC1=S (stereo not drawn)	90
O=C(O)c1ccccc1Nc1cccc(C(F)(F)F)c1	85*!
CCOC(=O)Nc1cccc(O)c1	99
CCOC(=O)c1[nH]ncc1Sc1ccc(Cl)cc1	101
C/C(O)=C/C(=O)Nc1cccc(C(F)(F)F)c1	100
Cn1c(C(=O)NC2CC2)cc2c(=O)n(C)c3ccccc3c21	77
Cc1ccc(-c2nc3ccccc3s2)cc1	71*
CCOC(=O)c1c(C)n(CC)c2ccc(O)cc12	101
CN1CCC(N(C)C(=O)c2cc3sc4ccccc4c3s2)CC1	94
O=C1CC2(CCCC2)C(=O)N1CCc1cccs1	109
N/C(CC(=O)Nc1ccc(Cl)cc1)=N/O	99
Cc1nc(C)c(C(=O)O)c(-c2ccc(F)cc2)c1C(=O)O	96

From PubChem BioAssay
